These results are taken from PubChem BioAssay (EPA / NIEHS).

Read-out in assay [1]: C-C motif chemokine 2 (Homo sapiens) (UniProt P13500)
The assay can be described thus: BSK_KF3CT_MCP1: BioMAP Diversity Plus: KF3CT Assay for Monocyte Chemoattractant Protein 1 (MCP1/CCL2) Biomarker Activity (AID 2283073). The conditions noted are these: primary human keratinocytes with fibroblasts; actives raise or lower the signal. The essentials:
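KF3CT skin co-culture (keratinocytes/foreskin fibroblasts), 24 h post-dose; MCP-1 by ELISA; gain/loss of signal fit bidirectionally vs DMSO baseline.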

Read-out in assay [2]: urokinase plasminogen activator (uPA), PLAU (gene 5328)
The assay can be described thus: BSK_KF3CT_uPA: BioMAP Diversity Plus: KF3CT Assay for urokinase plasminogen activator (uPA) Biomarker Activity (AID 2283075). The conditions noted are these: primary human keratinocytes with fibroblasts; actives raise or lower the signal. A digest of the protocol: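 Human keratinocyte plus foreskin fibroblast primary co-culture exposed to chemical for 24 h. uPA levels were quantified by ELISA, and activity was fitted bidirectionally against a DMSO negative-control baseline.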

Read-out in assay [3]: CD40, CD40 (gene 958)
Description: BSK_LPS_CD40: BioMAP Diversity Plus: LPS Assay for CD40 Biomarker Activity (AID 2283076). The conditions noted are these: primary human HUVEC with PBMC; actives raise or lower the signal. A digest of the protocol:
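ELISA readout of CD40 in HUVEC/PBMC co-culture (BSK_LPS system), 24 h post-dosing; bidirectional curve fit, DMSO baseline; parallel SRB total-protein staining for cytotoxicity.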

Read-out in assay [4]: E-selectin (Homo sapiens) (UniProt P16581)
The assay can be described thus: BSK_LPS_Eselectin: BioMAP Diversity Plus: LPS Assay for Eselectin Biomarker Activity (AID 2283077). The conditions noted are these: primary human HUVEC with PBMC; actives raise or lower the signal. A digest of the protocol:
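ELISA readout of E-selectin, 24 h post-dose, HUVEC + PBMC co-culture (LPS system). Gain or loss of signal vs DMSO baseline, bidirectional fit.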

Read-out in assay [5]: Interleukin-8 (IL8), CXCL8 (gene 3576)
Description: BSK_LPS_IL8: BioMAP Diversity Plus: LPS Assay for Interleukin-8 (IL8) Biomarker Activity (AID 2283078). The conditions noted are these: primary human HUVEC with PBMC; actives raise or lower the signal. A digest of the protocol: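 HUVEC + PBMC co-culture, LPS-activated; test chemicals dosed, IL-8 read by ELISA at 24 h. Bidirectional curve fit vs DMSO baseline (gain or loss of signal).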

The nature of assay [6]: BSK_LPS_SRB: Viability Assessment in the BioMAP Diversity Plus: LPS Assay (AID 2283079).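 Further: total protein by sulforhodamine B absorbance as a cytotoxicity measure; measured one day after compound addition; fitted in both directions against DMSO so loss or gain of signal counts.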 The conditions noted are these: primary human HUVEC with PBMC. The essentials:
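HUVEC + PBMC co-culture, LPS-stimulated; compound 24 h. 10% TCA fix, 0.1% SRB stain, A560. Bidirectional fit vs DMSO.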

Read-out in assay [7]: Interleukin-1 alpha (IL1a), IL1A (gene 3552)
The assay can be described thus: BSK_LPS_IL1a: BioMAP Diversity Plus: LPS Assay for Interleukin-1 alpha (IL1a) Biomarker Activity (AID 2283080). The conditions noted are these: primary human HUVEC with PBMC; actives raise or lower the signal. The essentials: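 HUVEC/PBMC co-culture, LPS system; 24 h after dosing; IL-1a by ELISA; gain or loss of signal fitted bidirectionally vs DMSO baseline.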

Read-out in assay [8]: Monocyte Chemoattractant Protein-1 (MCP1), CCL2 (gene 6347)
Description: BSK_LPS_MCP1: BioMAP Diversity Plus: LPS Assay for Monocyte Chemoattractant Protein-1 (MCP1) Biomarker Activity (AID 2283081).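 On AC50: secreted MCP-1 protein quantified by ELISA in culture supernatant.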 The conditions noted are these: primary human HUVEC with PBMC; actives raise or lower the signal. A digest of the protocol: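 ELISA read-out of MCP-1 after 24 h chemical dosing of a human umbilical vein endothelial cell/peripheral blood mononuclear cell co-culture stimulated with LPS. Gain or loss of signal fitted relative to DMSO controls.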

Assay [9] is described as follows: BSK_LPS_PGE2: BioMAP Diversity Plus: LPS Assay for Prostaglandin E2 (PGE2) Biomarker Activity (AID 2283082). The conditions noted are these: primary human HUVEC with PBMC; actives raise or lower the signal. A digest of the protocol:
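HUVEC plus human PBMC co-culture stimulated with LPS; secreted PGE2 quantified by ELISA 24 h after chemical dosing. Activity fitted bidirectionally against DMSO baseline; parallel SRB staining (0.1% SRB after 10% TCA fixation, 560 nm) flags overt cytotoxicity.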

Read-out in assay [10]: Macrophage colony-stimulating factor (MCSF), CSF1 (gene 1435)
The assay can be described thus: BSK_LPS_MCSF: BioMAP Diversity Plus: LPS Assay for Macrophage colony-stimulating factor (MCSF) Biomarker Activity (AID 2283083). The conditions noted are these: primary human HUVEC with PBMC; actives raise or lower the signal. A digest of the protocol: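 HUVEC + PBMC co-culture (human primary), 24 h post-dose; M-CSF by ELISA; gain/loss of signal fitted bidirectionally vs DMSO baseline.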

Read-out in assay [11]: Tissue Factor, F3 (gene 2152)
Description: BSK_LPS_TissueFactor: BioMAP Diversity Plus: LPS Assay for Tissue Factor Biomarker Activity (AID 2283084). The conditions noted are these: primary human HUVEC with PBMC; actives raise or lower the signal. A digest of the protocol: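 HUVEC/PBMC co-culture, LPS-activated; CD142 ELISA read 24 h post-dose; bidirectional curve fit vs DMSO negative control.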

Read-out in assay [12]: Tumor necrosis factor (Homo sapiens) (UniProt P01375)
Description: BSK_LPS_TNFa: BioMAP Diversity Plus: LPS Assay for Tumour Necrosis Factor alpha (TNFa) Biomarker Activity (AID 2283085). The conditions noted are these: primary human HUVEC with PBMC; actives raise or lower the signal. A digest of the protocol:
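Human umbilical vein endothelial cells co-cultured with PBMC and stimulated with LPS. TNFa was measured by ELISA 24 h after chemical dosing, fitted bidirectionally relative to DMSO.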

Read-out in assay [13]: Vascular cell adhesion molecule 1 (VCAM1), VCAM1 (gene 7412)
The assay can be described thus: BSK_LPS_VCAM1: BioMAP Diversity Plus: LPS Assay for Vascular cell adhesion molecule 1 (VCAM1) Biomarker Activity (AID 2283086). The conditions noted are these: primary human HUVEC with PBMC; actives raise or lower the signal. A digest of the protocol:
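Human umbilical vein endothelial cells co-cultured with PBMC and stimulated with LPS; VCAM-1 measured by ELISA 24 h after dosing. Bidirectional curve fitting against DMSO baseline; cytotoxicity tracked in parallel by SRB total-protein staining.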

Read-out in assay [14]: CD38, CD38 (gene 952)
The assay can be described thus: BSK_SAg_CD38: BioMAP Diversity Plus: SAg Assay for CD38 Biomarker Activity (AID 2283087). The conditions noted are these: primary human HUVEC with PBMC; actives raise or lower the signal. The essentials:
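Human HUVEC plus PBMC co-culture stimulated with superantigen; CD38 measured by ELISA 24 h after chemical dosing. Fluorescence read-out, bidirectional fit against DMSO; cytotoxicity tracked in parallel by SRB and Alamar Blue.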

Read-out in assay [15]: CD40, CD40 (gene 958)
The assay can be described thus: BSK_SAg_CD40: BioMAP Diversity Plus: SAg Assay for CD40 Biomarker Activity (AID 2283088). The conditions noted are these: primary human HUVEC with PBMC; actives raise or lower the signal. A digest of the protocol: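 HUVEC/PBMC co-culture, 24 h post-dose; CD40 by ELISA, fluorescence intensity; bidirectional fit vs DMSO negative control.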

Read-out in assay [16]: CD69, CD69 (gene 969)
Description: BSK_SAg_CD69: BioMAP Diversity Plus: SAg Assay for CD69 Biomarker Activity (AID 2283089).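 On AC50: cell surface CD69 protein quantified by ELISA with fluorescence detection.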 The conditions noted are these: primary human HUVEC with PBMC; actives raise or lower the signal. The essentials:
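Values derive from bidirectional fitting relative to DMSO vehicle. Cells: umbilical vein endothelium plus peripheral blood mononuclear cells, treated 24 h before fluorescent ELISA for CD69.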

Read-out in assay [17]: Monocyte Chemoattractant Protein-1 (MCP1), CCL2 (gene 6347)
Description: BSK_SAg_MCP1: BioMAP Diversity Plus: SAg Assay for Monocyte Chemoattractant Protein-1 (MCP1) Biomarker Activity (AID 2283090). The conditions noted are these: primary human HUVEC with PBMC; actives raise or lower the signal. A digest of the protocol: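 MCP-1 levels in the endothelial–PBMC SAg co-culture were quantified by ELISA at 24 h post-dosing; both increases and decreases versus DMSO scored. Cytotoxicity monitored by SRB total protein in parallel cultures.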

Read-out in assay [18]: E-selectin (Homo sapiens) (UniProt P16581)
Description: BSK_SAg_Eselectin: BioMAP Diversity Plus: SAg Assay for Eselectin Biomarker Activity (AID 2283091). The conditions noted are these: primary human HUVEC with PBMC; actives raise or lower the signal. A digest of the protocol:
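E-selectin ELISA readout at 24 h post-dosing in human umbilical vein endothelial cell/PBMC co-culture; gain or loss of signal fitted relative to DMSO baseline.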

Read-out in assay [19]: Monokine induced gamma interferon (MIG), CXCL9 (gene 4283)
The assay can be described thus: BSK_SAg_MIG: BioMAP Diversity Plus: SAg Assay for Monokine induced gamma interferon (MIG) Biomarker Activity (AID 2283092). The conditions noted are these: primary human HUVEC with PBMC; actives raise or lower the signal. The essentials: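 Values reflect bidirectional fitting of ELISA-measured MIG against DMSO vehicle, taken 24 h after dosing of a co-culture of human umbilical vein endothelial cells and peripheral blood mononuclear cells.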

A structure can be active in one record and inactive in another. Activity calls are given as the source filed them. How the source made its calls: active means hit-call score of the fitted dose curve at least 0.9, where 1 is the maximum; inactive means score below 0.9.

Sequence of E-selectin (Homo sapiens) (P16581 whole entry, looked up): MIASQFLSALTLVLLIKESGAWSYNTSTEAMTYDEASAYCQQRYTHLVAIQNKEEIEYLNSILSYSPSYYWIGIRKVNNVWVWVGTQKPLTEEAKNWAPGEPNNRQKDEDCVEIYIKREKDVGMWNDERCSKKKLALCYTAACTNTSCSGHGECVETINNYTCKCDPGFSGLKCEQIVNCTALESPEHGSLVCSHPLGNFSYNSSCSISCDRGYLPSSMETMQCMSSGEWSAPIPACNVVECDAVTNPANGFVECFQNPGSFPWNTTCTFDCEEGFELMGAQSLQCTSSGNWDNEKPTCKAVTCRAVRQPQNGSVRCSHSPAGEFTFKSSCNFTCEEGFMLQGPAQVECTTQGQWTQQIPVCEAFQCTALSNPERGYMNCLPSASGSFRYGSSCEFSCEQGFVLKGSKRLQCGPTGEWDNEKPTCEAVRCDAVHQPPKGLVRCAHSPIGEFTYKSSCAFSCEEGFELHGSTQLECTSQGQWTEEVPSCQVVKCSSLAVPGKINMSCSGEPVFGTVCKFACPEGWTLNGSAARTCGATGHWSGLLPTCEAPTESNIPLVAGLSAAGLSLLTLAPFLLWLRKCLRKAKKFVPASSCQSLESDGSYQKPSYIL
Sequence of Tumor necrosis factor (Homo sapiens) (P01375 whole entry, looked up): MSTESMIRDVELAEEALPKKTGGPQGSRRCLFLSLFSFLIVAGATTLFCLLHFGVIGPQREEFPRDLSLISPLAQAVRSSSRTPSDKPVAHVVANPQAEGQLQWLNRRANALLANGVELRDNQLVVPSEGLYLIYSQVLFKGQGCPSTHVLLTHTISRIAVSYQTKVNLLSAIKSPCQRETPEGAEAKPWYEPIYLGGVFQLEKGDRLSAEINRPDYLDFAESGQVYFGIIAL

Consider `CC1COc2ccccc2N1C(=O)C(Cl)Cl` (configuration not stated), for which the result in assay [1], in [5], in assay [9], in [11], in [17] and in [19] was inactive. Also, the AC50 (usually the concentration at which the activity in the assay is half-maximal) in [2] is 0.0271 µM (active); in assay [3] it was 10.9 µM (active); in assay [4] it was 20 µM (active); in [6] it was 7.42 µM (active); in assay [7], 13.2 µM (active); in assay [8], 5.75 µM (active). The AC50 in [10] was 8.01 µM (active); in assay [12], 4.9 µM (active); in assay [13], 9.65 µM (active); in assay [14] it was 10.4 µM (active); in assay [15], 7.65 µM (active); in assay [16] it was 5.91 µM (active). In addition, the AC50 in assay [18] was 13.3 µM (active).

In the case of `C=CCOC(=O)CCC1CCCCC1`, the result in [1], in assay [2], in assay [3], in assay [4], in assay [5] and in assay [6] was inactive. The outcome in [7], in assay [8], in assay [9], in assay [10], in [11] and in assay [12] was inactive. In addition, the outcome in assay [13], in assay [14], in [15], in [16], in [17] and in [18] was inactive. In addition, the result in assay [19] was inactive. Moreover, in assay [11], the AC50 is 1.01 µM (active).

Turning to `C=C[Si](OCC)(OCC)OCC`, the result in assay [1], in assay [2], in assay [3], in assay [4], in assay [5] and in assay [6] was inactive. The outcome in assay [7], in assay [8], in assay [9], in [10], in assay [11] and in assay [12] was inactive. Besides, the result in [13], in [14], in assay [15], in assay [16], in [17] and in assay [18] was inactive. Further, in assay [19], the result was inactive.

Regarding `CC(C)Oc1ccccc1O`, the result in assay [1], in assay [2], in assay [3], in assay [4], in assay [5] and in [6] was inactive. The result in assay [7], in [8], in [9], in assay [10], in assay [11] and in [12] was inactive. Also, the outcome in assay [13], in assay [14], in [15], in assay [16], in assay [17] and in assay [18] was inactive. Further, the outcome in assay [19] was inactive.
